Source: PubChem
HT1080NT lethal: kills 2HG-producing HT-1080-NT fibrosarcoma cells; HT-1080-NT fibrosarcoma viability, CellTiter-Glo ATP luminescence, 48 h; Potency, µM (doses to about 46.1 µM), for inactives: top-dose activity, negative = less viability, usual class: cytotoxic; 1.6% of 360,000 active;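 note: NT is the 2HG producing partner of a matched IDH1 knockdown line; potency is the fitted concentration of half-maximal effect; 0% = DMSO-treated cells and -100% = media-only wells without cells; nearly all actives have a fitted effect of over 55% in size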
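Luminescent CellTiter-Glo readout after 48 hours of compound exposure at 37 degrees C defined viability of HT-1080-NT cells. Activity was normalized to DMSO wells and cell-free media wells; concentration-response curves were fitted and assigned curve classes.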
DT40 TDP1 CPT: growth inhibition of DT40 Tdp1-/-;hTDP1 cells with camptothecin (screen for TDP1 inhibitors). chicken DT40 Tdp1-/-;hTDP1 cells + 20 nM CPT, ATP luminescence, 48 h. 12% of 420,000 active. Potency, µM (series often up to 46.2 µM), for inactives: top-dose activity change, negative = growth inhibition, usual class: inhibitors; note: potency is the fitted concentration of half-maximal effect; nearly all actives have a fitted effect of over 55% in size
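Chicken DT40 Tdp1-/- cells stably complemented with human TDP1 were seeded at 400 cells/well in medium containing 20 nM camptothecin, exposed to pin-transferred compounds, and grown at 37 °C for at least 48 hr. Viability was read as ATP luminescence.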
HT1080 IDH1KD tx: toxicity to HT-1080 IDH1 knockdown cells (counter line) | Potency, µM (titrated, usually from 46.1 µM), without a hit: top-dose activity, negative = toxicity, most hits filed as cytotoxic | HT-1080 IDH1 knockdown viability, ATP luminescence, 48 h | AID 686971 | 2% of 360,000 active;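 note: potency is the fitted concentration of half-maximal effect; 0% = DMSO wells and -100% = cell-free medium wells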
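CellTiter-Glo luminescence after 48 h compound exposure at 37 degrees C of IDH1-knockdown HT-1080 cells in 5% FBS RPMI. %Activity scaled between DMSO wells and cell-free media wells, with curves fitted and assigned curve classes.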
DT40 TDP1 no CPT: qHTS for Inhibitors of human tyrosyl-DNA phosphodiesterase 1 (TDP1): qHTS in cells in absence of CPT; Potency, µM (titrated, usually from 46.2 µM), for inactives: at the highest dose activity change, negative = growth inhibition, actives largely listed as inhibitors; 15% of 420,000 active; DT40 Tdp1-/- hTDP1 cells, no CPT, ATP luminescence, 48 h; note: potency is the fitted concentration of half-maximal effect; nearly all actives have a fitted effect of over 55% in size
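Chicken DT40 Tdp1-/- cells stably complemented with human TDP1 were seeded at 400 cells/well with DMSO in place of 20 nM camptothecin. After compound pinning, cells grew at least 48 hr at 37 °C; viability read by CellTiter-Glo luminescence.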
IL-1B inflam inh: blocks inflammasome-driven IL-1 beta release; THP-1 LPS/ATP IL-1B secretion, AlphaLISA, 16 h; hits give low values; AID 743279; 4.7% of 360,000 active; activity change, % at 57.5 µM; in the data active = activity change below about -50%; inconclusive = mostly about -30% to -49%
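THP-1 cells pretreated 1 hr with compounds (up to 57.5 uM final), then stimulated with LPS (250 ng/mL final) plus ATP (1.25 mM final); secreted IL-1B measured by AlphaLISA after 16 hr, decreased signal indicating inhibition.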
Numbers without * were called inactive; ? = inconclusive; nt = not tested or not shown; ! = repeats disagree; [ ] = dose if it differs, or a comment. Most compounds without a hit are left out; they make up all but 19% or so of the library. Unless noted, calls come from the whole dose curve; as a rule, active = well fitted curve in the direction sought with a large enough effect; inconclusive = small, poorly fitted or top-dose-only effect, or another doubt; inactive = no such curve, though single readings can be large; an effect the other way counts as inactive or inconclusive. Unless noted, % is set by controls: 0 for no effect and ±100 for the full control effect.

SMILES	HT1080NT lethal	DT40 TDP1 CPT	HT1080 IDH1KD tx	DT40 TDP1 no CPT	IL-1B inflam inh
Cc1oc2ccc(O)c(CN3CCN(C)CC3)c2c1C(=O)Nc1cccc(C(F)(F)F)c1	nt	15µM*	nt	?	nt
CCOC(=O)c1c(NC(=O)CCS(=O)(=O)c2ccccc2)sc2c1CCN(C(C)C)C2	10%	4.1µM*	11%	4.1µM*	-80*
CCCCN(C(=O)Cc1ccc(S(=O)(=O)N2CCOCC2)s1)c1ccccc1	1%	?	8%	21µM*	22
Cn1c(=O)[nH]c(=O)c2c1nc(N1CCOCC1)n2CC(O)COc1ccc2ccccc2c1 (stereo not given)	-16%	-26%	-17%	?	19
COc1ccc(Nc2ccc(S(=O)(=O)N3CCCCC3)cc2[N+](=O)[O-])cc1	?	?	-27%	16µM*	-27
CCC(c1nnc(SCC(=O)Nc2ccc(C(=O)N(C)C)cc2)n1Cc1ccccc1)N(C)C (stereo not given)	-2%	-20%	-1%	-9%	0
CC(=O)NC(c1cccc(F)c1)c1nc(-c2cnn(C)c2)cs1 (stereo not given)	?	?	19%	23µM*	42
CC1CCCN(C(=O)CSc2nnc3n(C4CCCC4)c(=O)c4ccccc4n23)C1 (stereo not given)	2%	23µM*	6%	16µM*	-2
COc1cc(OC)c(NC(=O)C2CCN(S(=O)(=O)c3c(C)noc3/C=C/c3c(C)cc(C)cc3C)CC2)cc1Cl	nt	-3%	nt	-19%	nt
CCn1c2ccccc2c2cc(NC(=O)CSc3nnc(-c4cccc(C)c4)o3)ccc21	-3%	?	-2%	?	0
CC(C)C(NS(C)(=O)=O)c1nnc2n1CCN(Cc1ccc3cccnc3c1)CC2 (stereo not given)	nt	9%	nt	-13%	nt
CCOc1ccc(N2CC(C(=O)Nc3cccc(S(=O)(=O)N4CCCCC4)c3)CC2=O)cc1 (stereo not given)	-19%	-22%	-9%	?	-2
CS(=O)(=O)N(CC(=O)N1CCN(c2cccc(Cl)c2)CC1)c1cccc(F)c1	-6%	?	-1%	16µM*	-18
CCOc1ccc(-n2c(SCC(=O)Nc3ccccc3C)n[nH]c2=O)cc1	-2%[9.24 µM]	-13%	-2%	-15%	-11
O=C1C(=C2CCCCC2)SC(=S)N1Cc1ccco1	-2%	?	?	16µM*	11
COc1ccc(/C=C/C(=O)c2cc(Cl)ccc2O)c(OC)c1	-8%	?	-16%	?	-100*
CC(=O)Nc1ccc(CN2CCCC(CCC(=O)NCc3ccccc3F)C2)cc1 (stereo not given)	0%	5%	1%	2%	-14
CC(C)(C)c1ccc(C(=O)Nc2ccc(Cl)cc2)cc1	14%	-12%	0%	-6%	-18
C/C=C(/C)C(=O)O[C@@H]1c2cc3c(c(OC)c2-c2c(cc(OC)c(OC)c2OC)[C@@H](OC(C)=O)[C@@H](C)[C@H]1C)OCO3	2%	18µM*	11%	16µM*	1
CC(=O)Oc1ccccc1Cn1c(C)c(C(=O)NCc2cccc(Cl)c2)sc1=O	?	?	?	?	-25
COc1cc2c(cc1OC)C(COc1cc(C)cc(C)c1)N(C(=O)c1ccc(S(=O)(=O)N3CCCC3)cc1)CC2 (stereo not given)	nt	?	nt	-22%	nt
CCC(=O)Nc1nnc(SCC(=O)Nc2ccc3c(c2)OCO3)s1	-24%	?	-20%	?	3
CCOC(=O)c1c(C)[nH]c(C)c1C(=O)CN1C(=O)NC(CC(C)C)C1=O (stereo not given)	5%	10µM*	4%	?	9
CCOC(=O)N1CCN(C(=S)Nc2cccc(C)c2)CC1	6%	-6%	8%	7%	12
Nc1ncnc2c1ncn2[C@@H]1O[C@H](COP(=O)(O)OP(=O)(O)O)[C@@H](O)[C@H]1O	nt	-7%	nt	-11%	nt
SMILES	HT1080NT lethal	DT40 TDP1 CPT	HT1080 IDH1KD tx	DT40 TDP1 no CPT	IL-1B inflam inh
Cc1nnc(SCCn2c(N3CCC(Cc4ccccc4)CC3)nc3c2c(=O)[nH]c(=O)n3C)s1	9%	?	11%	16µM*	27
Cc1ccc(C(=O)Nc2nnc(SCc3cc(=O)n4ccc(C)cc4n3)s2)cc1	nt	5%	nt	-15%	nt
COc1ccc(N(Cc2cccs2)C(=O)COc2ccc(C(C)C)cc2)cc1	nt	23µM*	nt	21µM*	nt
CC(C)C1=NN(C(=O)c2ccccc2)C(O)(C(C)(C)C)C1 (stereo not given)	11%	?	13%	6.5µM*	6
CCOc1cc(NC(=O)c2ccco2)c(OCC)cc1NC(=O)Cc1cccc(OC)c1	-9%	?	-17%	26µM*	-21
O=C(NCc1n[nH]c(=S)n1-c1ccc(Br)cc1)c1cccs1	-3%	15%	-3%	2%	8
CCC(Cc1ccccc1)NC(=O)c1ccc2nc(N3CCC(C)CC3)sc2c1 (stereo not given)	nt	21µM*	nt	10µM*	nt
O=C(NCC1CCCN1S(=O)(=O)c1cccs1)c1ccc(F)cc1 (stereo not given)	-3%	?	-22%	?	8
COc1ccc2nc(C)cc(Nc3ccc(C(=O)O)cc3)c2c1	6%	10%	10%	-1%	1
COc1cccc(C(=O)N2CCC(C(=O)Nc3cccc(Cl)c3)CC2)c1	nt	10µM*	nt	23µM*	nt
Cc1ccc(-n2c(C)nnc2SCC(=O)N2CCc3ccccc3C2)cc1	2%	-8%	17%	-28%	0
O=C(OCCN1CCCCC1)c1cccc(Cl)c1	-1%	-2%	14%	-6%	-2
COc1ccc(OCCSc2nnc(CCNC(=O)c3ccc(Cl)c(Cl)c3)n2C)cc1	-18%	25µM*	-30%	?	-1
CC1(C)CC(=O)C=C(NC2=CC3OC(c4ccccc4)OCC3OC2=O)C1 (stereo not given)	?	5.8µM*	21µM*	6.5µM*	-25
COc1ccccc1N=C(C)C1=C(O)CC(c2ccccc2)CC1=O (stereo not given)	?	0.52µM*	?	0.82µM*	32
CN(CC(=O)Nc1c(Cl)cccc1Cl)C(=O)Cc1ccc2c(c1)CCC2	6%	?	-1%	?	1
O=C(CN1CCC(O)(c2ccccc2F)CC1)NCCc1c[nH]c2ccccc12	0%	9%	0%	-21%	-11
CN(C)c1cc(O)c(C(=S)Nc2ccccc2)c(N(C)C)c1	-16%	16µM*	-16%	?	5
O=C(Nc1ccc2c(c1)OCCO2)c1ccccc1F	0%	7.3µM*	-1%	15µM*	-9
COc1ccc(-n2nc(C(=O)NCCCN3CCCC3=O)c3c4ccccc4n(C)c3c2=O)cc1Cl	-2%	-13%	-2%	-23%	10
CC(=O)Nc1ccc2nc(NC(=O)c3ccc([N+](=O)[O-])o3)sc2c1	?	?	5.2µM*	?	-61*
Cc1ccc(SC(CC(=O)c2ccc(F)cc2)C(=O)O)cc1 (stereo not given)	0%	?	0%	26µM*	-96*
